This is part of a sample that, as a whole, favours compounds with a hit. Of some 83,000 tested, about 20% had one in any assay.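 Treatment: one concentration, 48 hours, 96-well format. Scoring: percent growth, with anything below 10 considered active.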 Active and inactive are the calls of the source.
How the values were obtained:
Test in all cases: NCI-60 one-dose screen, 48 h (100 = growth as untreated, 0 = no growth, -100 = all killed)
Conditions in all cases: 10 µM unless noted
NCI-H23 lung = tested on: NCI-H23 lung
NCI-H226 lung = tested on: NCI-H226 lung
NCI-H322M lung = tested on: NCI-H322M lung
HOP-62 NSCLC = tested on: HOP-62 NSCLC
NCI-H460 lung = tested on: NCI-H460 lung
HOP-92 NSCLC = tested on: HOP-92 NSCLC
NCI-H522 lung = tested on: NCI-H522 lung
A549/ATCC NSCLC = tested on: A549/ATCC NSCLC
786-0 renal = tested on: 786-0 renal
COLO 205 colon = tested on: COLO 205 colon
DU-145 prostate = tested on: DU-145 prostate
K-562 leukemia = tested on: K-562 leukemia
MALME-3M melanoma = tested on: MALME-3M melanoma
MDA-MB-231 breast = tested on: MDA-MB-231 breast
RXF 393 renal = tested on: RXF 393 renal
SF-268 CNS = tested on: SF-268 CNS
SF-295 CNS = tested on: SF-295 CNS
SF-539 CNS = tested on: SF-539 CNS
UACC-257 melanoma = tested on: UACC-257 melanoma
M14 melanoma = tested on: M14 melanoma

Measured: growth

Cc1nc2c(c(-c3ccccc3)n1)Cc1c(ccc3ccccc13)O2
inactive: NCI-H23 lung 97.8% | NCI-H226 lung 82.2% | NCI-H322M lung 148% | HOP-62 NSCLC 90.9% | NCI-H460 lung 98.1% | HOP-92 NSCLC 81.9% | NCI-H522 lung 100% | A549/ATCC NSCLC 96% | 786-0 renal 98.7% | COLO 205 colon 100% | DU-145 prostate 115% | K-562 leukemia 132% | MALME-3M melanoma 126% | MDA-MB-231 breast 83% | RXF 393 renal 105% | SF-268 CNS 94.8% | SF-295 CNS 112% | SF-539 CNS 96.7% | UACC-257 melanoma 113% | M14 melanoma 104%

O=C(O)COc1ccc(F)cc1
inactive: NCI-H23 lung 96.8% | NCI-H226 lung 105% | NCI-H322M lung 99.6% | HOP-62 NSCLC 98.7% | NCI-H460 lung 113% | HOP-92 NSCLC 102% | NCI-H522 lung 93.8% | A549/ATCC NSCLC 99.6% | 786-0 renal 102% | COLO 205 colon 116% | DU-145 prostate 109% | K-562 leukemia 97.1% | MALME-3M melanoma 107% | MDA-MB-231 breast 100% | RXF 393 renal 107% | SF-268 CNS 93.6% | SF-295 CNS 102% | SF-539 CNS 96.9% | UACC-257 melanoma 102% | M14 melanoma 109%

O=C(Oc1ccccc1)c1cc(O)c(O)c(O)c1
inactive: NCI-H23 lung 72.3% | NCI-H226 lung 89.8% | NCI-H322M lung 54.8% | HOP-62 NSCLC 54.9% | NCI-H460 lung 28% | HOP-92 NSCLC 79.6% | NCI-H522 lung 53.3% | A549/ATCC NSCLC 68.9% | 786-0 renal 55% | COLO 205 colon 99.2% | DU-145 prostate 76.2% | K-562 leukemia 50.8% | MALME-3M melanoma 88% | MDA-MB-231 breast 63.4% | RXF 393 renal 110% | SF-268 CNS 59.7% | SF-295 CNS 73.5% | SF-539 CNS 54% | UACC-257 melanoma 112% | M14 melanoma 68.4%

COC1=C(OC)C(=O)C(CCCCCCCCCCO)=C(C)C1=O
inactive: NCI-H23 lung 35.2% | NCI-H226 lung 96.6% | NCI-H322M lung 112% | HOP-62 NSCLC 86.4% | NCI-H460 lung 98.8% | HOP-92 NSCLC 76.6% | NCI-H522 lung 63.7% | A549/ATCC NSCLC 96% | 786-0 renal 83.3% | COLO 205 colon 102% | DU-145 prostate 72% | K-562 leukemia 45.7% | MALME-3M melanoma 87% | MDA-MB-231 breast 42% | RXF 393 renal 64% | SF-268 CNS 64.2% | SF-295 CNS 77.8% | SF-539 CNS 74% | UACC-257 melanoma 46% | M14 melanoma 92.7%

Cc1ccc(OCCOCCOCCOCCOc2ccc(C)n(O)c2=S)c(=S)n1O
active: NCI-H226 lung 7.35% | HOP-62 NSCLC -0.489% | NCI-H460 lung 1.54% | 786-0 renal -5.93% | COLO 205 colon 5.35% | SF-539 CNS 5.23% | UACC-257 melanoma -9.07% | M14 melanoma -16.1%
inactive: NCI-H23 lung 18.5% | NCI-H322M lung 23.6% | HOP-92 NSCLC 36.8% | NCI-H522 lung 17.9% | A549/ATCC NSCLC 12.5% | DU-145 prostate 17.5% | K-562 leukemia 16.2% | MALME-3M melanoma 15.6% | MDA-MB-231 breast 34.9% | RXF 393 renal 38.6% | SF-268 CNS 11.4% | SF-295 CNS 18.2%

Nc1ccc(N)c2c1C(=O)c1cccc([N+](=O)[O-])c1C2=O
inactive: NCI-H226 lung 16.6% | HOP-92 NSCLC 63.3% | NCI-H522 lung 25.6% | A549/ATCC NSCLC 20.8% | 786-0 renal 17.4% | COLO 205 colon 66.3% | K-562 leukemia 40.4% | MALME-3M melanoma 54.3% | MDA-MB-231 breast 67.9% | RXF 393 renal 45.7% | SF-268 CNS 57.3% | SF-295 CNS 21.3% | SF-539 CNS 23.6% | UACC-257 melanoma 52.3% | M14 melanoma 30.8%
active: NCI-H23 lung -29.1% | NCI-H322M lung 2.12% | HOP-62 NSCLC 9.73% | NCI-H460 lung -3.34% | DU-145 prostate -15.9%

O=C(Nc1ccc2c(c1)-c1ccccc1C2)C1CC(=O)N(c2ccc3c(c2)OCO3)C1 (stereo not given)
inactive: NCI-H23 lung 51.6% [50 µM] | NCI-H226 lung 30.2% [50 µM] | NCI-H322M lung 55.9% [50 µM] | HOP-62 NSCLC 70.7% [50 µM] | NCI-H460 lung 32.9% [50 µM] | HOP-92 NSCLC 65% [50 µM] | NCI-H522 lung 77.5% [50 µM] | A549/ATCC NSCLC 66.7% [50 µM] | 786-0 renal 30.9% [50 µM] | COLO 205 colon 86.2% [50 µM] | DU-145 prostate 52.1% [50 µM] | K-562 leukemia 57.5% [50 µM] | MALME-3M melanoma 58.1% [50 µM] | MDA-MB-231 breast 59.9% [50 µM] | RXF 393 renal 56.6% [50 µM] | SF-268 CNS 69.2% [50 µM] | SF-295 CNS 47% [50 µM] | UACC-257 melanoma 69.5% [50 µM] | M14 melanoma 62.7% [50 µM]
active: SF-539 CNS -60.7% [50 µM]

COc1ccc(N/N=C/c2ccc3c(c2)Sc2ccccc2N3C)cc1
inactive: NCI-H23 lung 76.8% | NCI-H322M lung 77.1% | HOP-62 NSCLC 66.9% | NCI-H460 lung 28.9% | HOP-92 NSCLC 67.5% | NCI-H522 lung 46.9% | A549/ATCC NSCLC 57.2% | 786-0 renal 88.4% | COLO 205 colon 102% | DU-145 prostate 58.7% | MALME-3M melanoma 107% | MDA-MB-231 breast 84.2% | RXF 393 renal 105% | SF-268 CNS 53.7% | SF-539 CNS 57.1% | UACC-257 melanoma 96.1% | M14 melanoma 40.9%
active: NCI-H226 lung -68.4% | K-562 leukemia 4.21% | SF-295 CNS 6.85%

CCN(CC)CCOc1ccc(/C(=C(\C)Cc2ccc(OC)cc2)c2ccc(O)cc2)cc1
inactive: NCI-H23 lung 59.2% | NCI-H226 lung 74.6% | NCI-H322M lung 54.5% | HOP-62 NSCLC 25.8% | A549/ATCC NSCLC 19.4% | DU-145 prostate 53.4% | MDA-MB-231 breast 24% | SF-268 CNS 47.9%
active: NCI-H460 lung -36.4% | HOP-92 NSCLC 2.96% | NCI-H522 lung -9.94% | 786-0 renal -37.1% | COLO 205 colon -72.1% | K-562 leukemia -56.7% | MALME-3M melanoma -76.7% | RXF 393 renal 6.99% | SF-295 CNS -25.3% | SF-539 CNS -50.8% | UACC-257 melanoma -62.9% | M14 melanoma -77.3%

COc1ccc(/C=N\NC(=O)c2ccc3nc(-c4ccc(Cl)cc4)[nH]c3c2)cc1
active: NCI-H460 lung 5.91% | 786-0 renal 3.15% | MALME-3M melanoma 6.53% | SF-295 CNS -38.9%
inactive: NCI-H23 lung 41.6% | NCI-H226 lung 73.8% | NCI-H322M lung 55.9% | HOP-62 NSCLC 30.3% | HOP-92 NSCLC 36% | NCI-H522 lung 82.6% | A549/ATCC NSCLC 12% | COLO 205 colon 22.9% | DU-145 prostate 79.3% | K-562 leukemia 31.9% | MDA-MB-231 breast 39.8% | RXF 393 renal 43.8% | SF-268 CNS 19.9% | SF-539 CNS 42.6% | UACC-257 melanoma 54.4% | M14 melanoma 26.2%

O=C(Nc1ccccc1)Nc1ccccc1CNc1nc(Nc2ccc(OCCN3CCCC3)cc2)ncc1Cl
inactive: NCI-H23 lung 68.1% | NCI-H226 lung 89.4% | NCI-H322M lung 91.1% | HOP-62 NSCLC 79.3% | HOP-92 NSCLC 65.1% | NCI-H522 lung 58.6% | A549/ATCC NSCLC 59.4% | COLO 205 colon 33% | DU-145 prostate 88% | MALME-3M melanoma 71.2% | MDA-MB-231 breast 41.9% | RXF 393 renal 33.7% | SF-268 CNS 72.5% | SF-295 CNS 73.3% | SF-539 CNS 31% | UACC-257 melanoma 75.3% | M14 melanoma 61.2%
active: NCI-H460 lung -37.7% | 786-0 renal 9.35% | K-562 leukemia 7.08%

O=C(CSc1nnc(-c2ccc(Cl)c(Cl)c2)n1-c1ccccc1)Nc1ccc(C(=O)/C=C/c2ccc(Cl)cc2)cc1
inactive: NCI-H23 lung 95.4% | NCI-H226 lung 89.1% | NCI-H322M lung 96.9% | HOP-62 NSCLC 91.1% | NCI-H460 lung 99.5% | HOP-92 NSCLC 80.7% | NCI-H522 lung 64.7% | A549/ATCC NSCLC 68.9% | 786-0 renal 88.6% | COLO 205 colon 93.3% | DU-145 prostate 98.3% | K-562 leukemia 81.9% | MALME-3M melanoma 94.6% | MDA-MB-231 breast 86.5% | RXF 393 renal 92.1% | SF-268 CNS 92.2% | SF-295 CNS 98.2% | SF-539 CNS 97.9% | UACC-257 melanoma 77.3% | M14 melanoma 82.2%

COc1ccc(/C(C)=C(\c2ccc(Cl)cc2)c2ccc(OCCCN(C)C)cc2)cc1
active: K-562 leukemia 1.91%
inactive: NCI-H23 lung 82.3% | NCI-H226 lung 103% | NCI-H322M lung 82.2% | HOP-62 NSCLC 101% | NCI-H460 lung 40.2% | HOP-92 NSCLC 62.5% | NCI-H522 lung 76.7% | A549/ATCC NSCLC 47.2% | 786-0 renal 75.3% | COLO 205 colon 15% | DU-145 prostate 90.4% | MALME-3M melanoma 64.5% | MDA-MB-231 breast 78.9% | RXF 393 renal 70.1% | SF-268 CNS 77.4% | SF-295 CNS 85.7% | SF-539 CNS 82.5% | UACC-257 melanoma 89.1% | M14 melanoma 36.8%

Cc1cc([N+](=O)[O-])ccc1NC(=O)c1ccc2c(c1)nc(-c1ccccc1)n2C1CCCCC1
inactive: NCI-H23 lung 91.5% | NCI-H226 lung 93% | NCI-H322M lung 80% | HOP-62 NSCLC 91.8% | NCI-H460 lung 87.3% | HOP-92 NSCLC 117% | NCI-H522 lung 63.1% | A549/ATCC NSCLC 78.8% | 786-0 renal 86.7% | COLO 205 colon 73.2% | DU-145 prostate 105% | K-562 leukemia 49.9% | MALME-3M melanoma 80.4% | MDA-MB-231 breast 84.4% | RXF 393 renal 96.5% | SF-268 CNS 77.1% | SF-295 CNS 80.5% | SF-539 CNS 92.2% | UACC-257 melanoma 92.4% | M14 melanoma 74.9%
